Shown are actives, neighbours in structure and some others; about 12% of the full set was active somewhere.
BAZ2B inh – BAZ2B (human) inhibition; AlphaScreen BAZ2B-H3K14Ac peptide displacement; 360,000 compounds, 4.4% hits; Potency, µM (highest dose often 114 µM), without a hit: at the top dose activity change, negative = inhibition, most hits filed as inhibitors; Q9UIF8; AID 504333; note: % is set by controls: 0 for no effect and ±100 for the full control effect; nearly all actives have a fitted effect of over 60% in size
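Protein-peptide AlphaScreen: BAZ2B 50 nM, b-H3K14Ac 50 nM, 1x PBS pH 7.4 + 0.01% Tween-20. Preincubation 30 min RT; cpd 30 min RT (top 110 uM); beads 20 min RT, light-protected.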
HP1b chromo inh – HP1-beta chromodomain-methylated histone interaction inhibition; P83916; AlphaScreen HP1-beta / biotin-H3K9me3 peptide binding; Potency, µM (doses to about 114 µM), for the others: top-dose activity change, negative = inhibition, hits mostly inhibitors; 390,000 compounds, 0.56% hits; note: nearly all actives have a fitted effect of over 70% in size
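Compound inhibition of the preformed complex between 50 nM HP1-beta and 50 nM biotinylated H3K9me3 peptide was read by AlphaScreen. Buffer was PBS pH 7.4 with 0.01% Tween-20. Incubations ran 30 min at room temperature, with 10 ug/mL donor/acceptor beads.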
JMJD2A Tudor inh – JMJD2A Tudor domain (human) inhibition. 390,000 compounds, 4.4% hits. O75164. Potency, µM (highest dose often 114 µM), inactives show at the highest dose activity change, negative = inhibition, usual class: inhibitors. AlphaScreen JMJD2A-Tudor / H3K4me3 peptide binding. AID 504339; note: % is set by controls: 0 for no effect and ±100 for the full control effect; nearly all actives have a fitted effect of over 50% in size
TDP1 inh – inhibitors of human tyrosyl-DNA phosphodiesterase TDP1; Q9NUW8; 350,000 compounds, 0.28% hits; Potency, µM (doses to about 130 µM), without a hit: top-dose activity change, negative = inhibition, most hits filed as inhibitors; recombinant TDP1, AlphaScreen DNA substrate cleavage; note: % is set by controls: 0 for no effect and ±100 for the full control effect; nearly all actives have a fitted effect of over 40% in size
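E. coli-derived human Tdp1, 1 nM final. Cpd preinc 15 min RT; substrate 15 nM final, 5 min RT; AS bead mix 10 ug/ml final, 10 min RT. Signal loss = tyrosine-FITC cleavage. No-enzyme wells = max signal.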
Sfp inh – blocks B. subtilis Sfp PPTase activity | Q9F4F7 | Biochemical Sfp PPTase activity, qHTS | Potency, µM, for inactives: largest response in the series, negative = inhibition, hits mostly inhibitors | 310,000 compounds, 3.5% hits;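 note: the enzyme is Sfp with the accession as filed and its product quenches rhodamine fluorescence; 0% = enzyme reaction without inhibitor and -100% = no enzyme wells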
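Sfp 15 nM + cpd, 15 min RT; start w/ rhodamine-CoA 5 uM, BHQ-2-YbbR 12.5 uM (final); 50 mM Hepes pH 7.6, 10 mM MgCl2, 0.01% NP-40, 0.01% BSA; read 525/598 nm at 0 and 30 min.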
G9a inh – blocks human histone lysine methyltransferase G9a; Q96KQ7; G9a H3K9 monomethylation, AlphaScreen, 2 h; Potency, µM (series often up to 102 µM), for inactives: at the highest dose activity, negative = inhibition, usual class: inhibitors; 350,000 compounds, 8.8% hits; note: % is set by controls: 0 for no effect and ±100 for the full control effect; nearly all actives have a fitted effect of over 75% in size
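G9a (20 nM) was preincubated 15 min with compound, then reacted 2 h at room temperature with 500 nM biotin-H3K9 peptide and 20 µM SAM. Monomethyl-H3K9 detected by AlphaScreen using anti-H3K9me1 antibody.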
Active calls of the source: *; ? = inconclusive; . = no result shown; [ ] = remark or other dose. Calls come from the whole dose curve; as a rule, active = well fitted curve in the direction sought with a large enough effect; inconclusive = small, poorly fitted or top-dose-only effect, or another doubt; inactive = no such curve, though single readings can be large; an effect the other way counts as inactive or inconclusive. Potency is the fitted concentration of half-maximal effect.

SMILES	BAZ2B inh	HP1b chromo inh	JMJD2A Tudor inh	TDP1 inh	Sfp inh	G9a inh
COCc1nnc(NC(=O)c2ccc(S(=O)(=O)N(CC(C)C)CC(C)C)cc2)o1	?	56.8%	-15.8%	7.2%	23.6%	-26.6%
CCOC(=O)c1ccc(N2N=C(C)/C(=C/C=C/c3ccco3)C2=O)cc1	6.31µM*	?	?	10.2%	-1.6%	?
O=C1CCc2cc(NS(=O)(=O)c3ccc(Cl)cc3)cc3c2N1CC3	7.1%	11.6%	-6.9%	.	.	-37.0%[59 µM]
O=[N+]([O-])c1cc(/C=N/N2CCN(Cc3ccccc3)CC2)ccc1Cl	11.2µM*	?	?	10.8%	-2.9%	28.2µM*
COCCn1c(SCC(=O)c2ccc(F)cc2)nnc1C(C)C	-11.3%	4.5%	44.7µM*	1.0%	56.2µM*	?
NNc1cc([N+](=O)[O-])cc2c1C(=O)N(Cc1ccccc1)S2=O (configuration not stated)	?	-1.8%	56.2µM*	4.9%	22.4µM*	2.82µM*
Cc1ccc(N2CC(C(=O)Nc3nnc(SCC(=O)NCC4CCCO4)s3)CC2=O)cc1C (configuration not stated)	-7.0%	38.6%	-2.9%	3.9%	-9.4%	39.8µM*
O=C(O)c1ccc(C2NCC(c3ccccc3Cl)c3c2[nH]c2ccccc32)cc1 (configuration not stated)	-33.1%	5.8%	?	8.2%	-11.3%	-7.3%[59 µM]
O=C(N/C(=C/c1cccc([N+](=O)[O-])c1)C(=O)N1CCCCC1)c1ccco1	-34.3%	5.5%	-13.2%	3.2%	7.4%	?
CCc1ccccc1NC(=O)COc1ccc(C(=S)N2CCCC2)cc1	-20.5%	-6.8%	70.8µM*	8.2%	?	-34.7%
Cc1cccc(NC(=S)Nc2cccc(C)n2)n1	28.2%	53.7%	6.8%	-5.5%	18.7%	-1.3%
CCCCn1c(=O)[nH]c(=O)c2c1nc(-c1ccncc1)n2CCOC	6.7%	30.8%	-8.4%	2.2%	11.2%	8.8%[12.7 µM]
O=C(Nc1ccc(Cl)cc1)Nc1ccc(N2CCOCC2)cc1	8.3%	33.0%	-6.4%	6.8%	8.7%	-49.2%[12.7 µM]
O=C(c1ccccc1)n1c(=O)cc[nH]c1=O	11.0%	33.0%	-7.6%	0.5%	.	18.8%[2.33 µM]
CC(=O)c1ccc(OCC(=O)NC2CCCN(Cc3ccccc3F)C2)cc1 (configuration not stated)	2.7%	42.6%	8.9%	.	19.0%	2.7%[12.7 µM]
CCOC(=O)CCc1cc(F)c(S(=O)(=O)N2CCN(S(=O)(=O)c3ccc4c(c3)OCCO4)CC2)cc1F	.	.	-15.1%	0.1%	.	.
COc1ccc(-n2c(Cc3cccn3C)nnc2SCC(=O)NCCc2ccccc2)cc1	?	-15.1%	-28.5%	8.8%	5.3%	-9.6%[2.33 µM]
Cc1c(NC(=O)c2ccc(Br)o2)cccc1-c1nc2ccccc2o1	-3.3%	17.4%	-17.6%	-5.7%[12.3 µM]	.	8.2%[59 µM]
CC1=C(c2ccc(C)c(C)c2)S(=O)(=O)N=C1N1CCC(C(=O)NCc2ccc(C)o2)CC1	-21.1%	0.8%	-9.3%	-3.2%	.	19.1%[59 µM]
Cc1ccc(S(=O)(=O)NCCC2(C(C)C)CCOC(C)(C)C2)cc1 (configuration not stated)	2.4%	14.6%	-2.9%	1.6%	13.0%	15.9%[2.33 µM]
Cc1ccc(CN(C)C(=O)c2ccc3c(c2)NC(=O)CS3)o1	-23.1%	-13.0%	-22.1%[11.4 µM]	.	31.6µM*	?
CC(=O)N1c2ccc(S(=O)(=O)N3CCCCC3)cc2CC1C(=O)Nc1cccc(C)c1 (configuration not stated)	?	53.8%	-13.0%	2.0%	4.6%	?
O=C(NCc1ccccc1Cl)C(=O)NCC(c1cccs1)S(=O)(=O)c1cccs1 (configuration not stated)	-1.6%	26.4%	-4.9%	2.6%	.	-4.2%[59 µM]
COc1cccc2cc(-c3cn4cccc(C)c4n3)c(=O)oc12	.	4.6%	-9.8%	.	.	.
Cc1nn(CC(=O)NCCC2=CCCCC2)c(C)c1S(=O)(=O)N(C)C	.	18.0%	-14.9%	-0.2%	.	.
SMILES	BAZ2B inh	HP1b chromo inh	JMJD2A Tudor inh	TDP1 inh	Sfp inh	G9a inh
COc1cccc(/C(O)=C2/C(=O)C(=O)N(Cc3ccco3)C2c2ccncc2)c1 (configuration not stated)	?	33.1%	?	1.1%	-24.4%	28.2µM*
O=C(CSc1nc(-c2ccccc2)nn1C(=O)c1ccccc1)Nc1cccc([N+](=O)[O-])c1	56.2µM*	-1.0%	?	4.8%	-0.1%	.
CCOC(=O)C1CCN(c2nc3ccccc3nc2Cl)CC1	354.8%	293.6%	199.0%	2.7%	.	128.2%[59 µM]
COCC(=O)Nc1nc2n(n1)C(c1ccc(OC)cc1)CC(c1ccc(OC)cc1)N2 (configuration not stated)	-36.2%	13.8%	-33.6%	3.1%	1.7%	-41.3%[12.7 µM]
COc1ccccc1N1CCN(C2CCN(S(=O)(=O)c3ccc4ccccc4c3)CC2)CC1	?	?	?	5.9%	1.0%	44.7µM*
CCOc1ccccc1NC(=O)CSc1nc2ccccc2c(=O)n1CC1CCCO1 (configuration not stated)	1.3%	-0.9%	-8.1%[57.1 µM]	2.6%	?	4.47µM*
CC1CCN(C(=O)COC(=O)/C=C/c2ccco2)CC1	.	0.1%	-13.5%	20µM*	.	.
CCNC(=O)CSc1nc2ccccc2c(=O)n1OC	0.2%	19.2%	8.1%	2.1%	-2.5%	79.4µM*
Cc1cccc(N2C(=O)N(Cc3ccc(C(C)(C)C)cc3)c3ccccc3S2(=O)=O)c1	-7.4%	17.8%	-12.7%	3.4%	.	12.0%[59 µM]
O=C1N=c2ccccc2=C1c1sc(Nc2ccc(O)cc2)nc1O	56.2µM*	20.6%	?	-1.2%	56.2µM*	79.4µM*
Cc1ccccc1CC(=O)Nc1ccc2c(C)cc(=O)oc2c1	-16.0%	18.3%	-23.7%	?	12.9%	.
CCC(C)N(C(=O)CSc1ncnc2sccc12)C1CCS(=O)(=O)C1 (configuration not stated)	-0.8%	53.3%	11.1%	0.6%	.	1.1%[12.7 µM]
O=C(O)O	4.1%	.	.	0.0%	14.5%	18.7%
N#Cc1c(N)nc2c(c1-c1ccc(Br)s1)CCCC2	-0.3%	48.6%	-6.4%	0.0%	4.8%	44.9%[59 µM]
OCC[C@@H]1C[C@@H](O)[C@H](O)[C@]2(CCc3ccccc3CO2)O1	7.0%	0.5%	-30.0%	.	11.1%	21.2%
Cc1csc(=O)n1CCC(=O)OCC(=O)Nc1cc([N+](=O)[O-])ccc1Cl	-31.2%	7.5%	-13.7%	0.3%	.	-27.6%
CCC(OC(=O)c1cccs1)C(=O)NCc1ccc2c(c1)OCO2 (configuration not stated)	-5.3%	10.7%	100µM*	2.3%	5.0%	13.9%[12.7 µM]
CC(C)(C)C(=O)NC(=S)Nc1cccc(C(=O)O)c1	-7.0%	38.7%	-11.7%	-11.1%	?	0.0%[0.501 µM]
COc1ccc(Br)cc1C(=O)N/N=C/c1ccc([N+](=O)[O-])cc1	-6.4%	-3.7%	-27.8%	-5.1%	-8.8%	-33.8%
Cc1ccc(C)c(CSc2nc3ccncc3n2CC(=O)Nc2ccc(N(C)C)cc2)c1	?	-9.4%	?	10.1%	.	5.01µM*

Screens from PubChem BioAssay.
